The structures appear in SMILES notation. Out of some 410,000 compounds screened, about 2,000 (0.49%) were called active. Entries that show only a call come without a potency. Inconclusive results (about 8%) are left out. This is one part of a sample in which actives are shown more often than they occur. Calls follow the shape of the full dose curve; tested in HEK293 reporter line.
Potency is read from the fitted curve at half-maximal effect.

This assay can be described thus: qHTS Assay for Foot and Mouth Disease Virus Antivirals: Primary Screen against the MLPCN compound library. Also: nearly all actives have a fitted effect of over 55% in size. The following applies: FMDV antiviral cell-based qHTS; series mostly up to 57.9 µM.
Turning to `COc1ccc(CCN(C)C(=O)c2cc(S(=O)(=O)N3CCCCC3)ccc2Cl)cc1OC`, the Potency result is “inactive”.
The same measure for `COc1ccc2oc(=O)c(C(=O)NCCc3c(C)[nH]c4ccc(C)cc34)cc2c1`: “inactive”.
For the compound `CCN1CCN(c2cc(-c3ccccc3)nc3cc(-c4cccc(F)c4)nn23)CC1`, the Potency entry is “inactive”.
The figure for `CS(=O)(=O)c1nc(-c2ccc(Br)cc2)cc(-c2ccccc2)c1C#N` is 25.1 µM (active); for `CCCC(=O)Nc1cccc(NC(=O)c2cccc([N+](=O)[O-])c2C)c1` it is “inactive”; for `COc1cccc2sc(N3CCN(c4nc5ccccc5s4)CC3)nc12` it is “inactive”.
The entry for `Cc1cccc(NC(=O)CSc2nnc(NC(=O)CN3CCOCC3)s2)c1` is “inactive”; for `Cc1ccc(-c2cc(-c3ccc(F)cc3)nc(N)c2C#N)o1` it is “inactive”; for `COc1ccc2[nH]cc(CCNc3ccnc(-c4cccnc4)n3)c2c1` it is “inactive”.
The same measure for `COc1ccccc1CC1(C)C(=O)Nc2ccc(OC(F)(F)F)cc21` (stereo unspecified): “inactive”.
With `O=C(Nc1ccc2ccccc2c1)c1ccccc1O`, the Potency is 14.1 µM (active).
The same measure for `O=C(Nc1ccc(Br)cc1)c1cccc(N2C(=O)C3CCCCC3C2=O)c1` (stereo unspecified): “inactive”; for `COc1ccc(CCNC(=O)CSc2nnc(-c3ccccc3)c3ccccc23)cc1OC`: “inactive”.
The figure for `CN1CCN(c2ccc(NC(=O)c3ccc4ccccc4c3)cc2)CC1` is 22.4 µM (active).
The same measure for `Cc1ccc2c(CC(=O)N3CCN(S(=O)(=O)c4cccs4)CC3)coc2c1`: “inactive”; for `O=C(Nc1ccccc1Cc1ccccc1)c1ccccc1NS(=O)(=O)c1ccc(Cl)s1`: “inactive”.
Take `O=C(Nc1ccc(N2CCOCC2)c(Cl)c1)c1c(F)c(F)c(F)c(F)c1F`: the Potency entry is “inactive”.
The same measure for `COc1cccc2cc(C(=O)NCc3ccc(Cl)cc3)c(=N)oc12`: “inactive”; for `COc1ccc(CN2C(=O)NC(=O)/C(=C/c3ccoc3)C2=O)cc1`: “inactive”; for `O=C1NC(=O)N(CCc2ccc(F)cc2)C(=O)/C1=C/C=C/c1ccccc1`: 10 µM (active).
`O=C(CSC1=NCCS1)N1CCN(c2ccccc2)CC1`: the Potency result is “inactive”.
The same measure for `COc1ccc(N=Nc2ccc3ccccc3c2)c(O)c1`: 22.4 µM (active); for `O=C(Oc1cccc(/C=N/Nc2nc(N3CCOCC3)nc(N3CCOCC3)n2)c1)c1ccco1`: “inactive”.
The entry for `COc1ccc(NC(=O)c2ccc(COc3ccccc3OC)o2)cc1OC` is “inactive”.
Regarding `Cc1cc(C)c(C(N)=O)c(SCC(=O)c2cc(C)c(C)cc2C)n1`, the Potency result is “inactive”.
The same measure for `CC1(Cc2ccc(C(F)(F)F)o2)C(=O)Nc2cc(-c3ccc(F)cc3F)ccc21` (stereo unspecified): “inactive”.

(Values after PubChem BioAssay AID1347131 (National Center for Advancing Translational Sciences (NCATS), 2019).)
